Here are results for 5 compounds from PubChem BioAssay (EPA / NIEHS).

Structures are written as SMILES. Where “and” joins values, the source holds several entries; their conditions need not be identical. Equal values may be shown once. More than one record can exist for a structure, and the calls need not agree. Calls of active or inactive are those of the source. The calls were made as follows: active = hit-call score of the fitted dose curve at least 0.9, where 1 is the maximum; inactive = score below 0.9.

The nature of assay [1]: ATG_E_Box_CIS: Attagene CIS-FACTORIAL HepG2 Assay for human Enhancer Box (E-box) (AID 2282936). To be noted: HepG2 E-box cis-reporter transcription, actives raise or lower the signal. The essentials:
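Multiplexed CIS reporter system in transiently transfected HepG2 cells measures native transcription factor activity. Reporter RNA after 24 h exposure is profiled by RT-PCR-capillary electrophoresis.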

The nature of assay [2]: ATG_M_61_CIS: Attagene CIS-FACTORIAL HepG2 Assay for M61 Transcription Factor (Internal Marker) (AID 2282937). To be noted: HepG2 Attagene CIS-FACTORIAL M61 internal marker reporter; actives raise or lower the signal. The essentials: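 Multiplexed reporter mRNA assay, HepG2 human hepatoma cells, 24 h treatment. Signal: FAM-labelled, HpaI-digested RT-PCR fragments by CE. Fit: bidirectional, baseline DMSO.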

Assay [3] can be described thus: ATG_EGR_CIS: Attagene CIS-FACTORIAL HepG2 Assay for human Early Growth Response 1 (EGR1) (AID 2282938). Conditions: HepG2 Attagene CIS-FACTORIAL EGR reporter mRNA; actives raise or lower the signal. The essentials:
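Multiplexed cis-reporter system in human hepatoma HepG2 cells, transiently transfected. Cells are dosed for 24 h; reporter transcripts are amplified, fluorescently tagged and sized by capillary electrophoresis, with DMSO as negative control.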

Assay [4] in a line: ATG_M_19_CIS: Attagene CIS-FACTORIAL HepG2 Assay for M19 Transcription Factor (Internal Marker) (AID 2282939). To be noted: HepG2 Attagene CIS-FACTORIAL M19 internal marker reporter; actives raise or lower the signal. The essentials:
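HepG2 cells transiently transfected with cis-regulated multiple reporter transcription units were dosed for 24 h; reporter mRNA was quantified by RT-PCR, 6-FAM primer-extension labelling, HpaI digestion and capillary electrophoresis, with bidirectional fitting against DMSO baseline.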

The nature of assay [5]: ATG_ERE_CIS: Attagene CIS-FACTORIAL HepG2 Assay for Estrogen Response Element (ERE) (AID 2282940). Conditions: HepG2 ERE cis-reporter, Attagene RNA transcript; actives raise or lower the signal. The essentials: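 HepG2 cells transiently transfected with cis-promoter-driven multiplexed reporter transcription units report endogenous TF activity. After 24 h compound exposure, reporter mRNA is quantified by RT-PCR with capillary electrophoresis fluorescence; bidirectional fitting versus DMSO baseline.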

A short description of assay [6]: ATG_Ets_CIS: Attagene CIS-FACTORIAL HepG2 Assay for human Erythroblast Transformation Specific (ETS) (AID 2282941). To be noted: HepG2 ETS cis-reporter transcription, actives raise or lower the signal. The gist of the method: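 After transient cis-reporter transfection, HepG2 cells receive test chemical for 24 h. Reporter mRNA levels, measured by RT-PCR and capillary electrophoresis fluorescence, are analysed bidirectionally relative to the DMSO baseline.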

Assay [7] deals with Hepatocyte nuclear factor 3-beta (Homo sapiens) (UniProt Q9Y261). In words: ATG_FoxA2_CIS: Attagene CIS-FACTORIAL HepG2 Assay for human Forkhead box A2 (FOXA2) (AID 2282942). To be noted: HepG2 cis-reporter transcription factor activity, 24 h; actives raise or lower the signal. The essentials: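 Multiplexed cis-element reporter assay in transiently transfected HepG2. Twenty-four hours post-dosing, RNA was reverse-transcribed, amplified, FAM-labelled, HpaI-digested and separated by CE. Activity gain or loss relative to DMSO.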
Hepatocyte nuclear factor 3-beta (Homo sapiens), sequence (Q9Y261 whole entry, looked up): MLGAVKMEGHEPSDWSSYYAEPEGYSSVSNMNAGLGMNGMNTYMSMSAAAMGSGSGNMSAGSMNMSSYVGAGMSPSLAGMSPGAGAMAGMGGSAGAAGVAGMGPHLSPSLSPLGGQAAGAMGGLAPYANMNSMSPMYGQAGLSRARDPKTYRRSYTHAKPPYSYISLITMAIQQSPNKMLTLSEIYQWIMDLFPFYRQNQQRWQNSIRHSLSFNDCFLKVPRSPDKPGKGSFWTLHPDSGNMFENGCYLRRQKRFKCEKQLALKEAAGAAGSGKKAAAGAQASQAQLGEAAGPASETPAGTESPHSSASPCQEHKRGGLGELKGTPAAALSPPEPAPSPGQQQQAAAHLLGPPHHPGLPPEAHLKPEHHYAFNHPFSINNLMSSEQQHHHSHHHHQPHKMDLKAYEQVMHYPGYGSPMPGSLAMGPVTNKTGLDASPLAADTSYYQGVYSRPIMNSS

Assay [8] in a line: ATG_FoxO_CIS: Attagene CIS-FACTORIAL HepG2 Assay for human Forkhead box O (FoxO) (AID 2282943). Conditions: HepG2 Attagene cis-reporter, FoxO element, mRNA; actives raise or lower the signal. The essentials: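 Values reflect reporter mRNA induction or loss in HepG2 cells 24 h post-dosing, fitted bidirectionally with DMSO as negative control and baseline. Detection used RT-PCR and fluorescence capillary electrophoresis.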

The nature of assay [9]: ATG_GATA_CIS: Attagene CIS-FACTORIAL HepG2 Assay for human GATA Binding Protein (AID 2282944). To be noted: HepG2 GATA cis-element reporter, Attagene multiplex mRNA; actives raise or lower the signal. The gist of the method: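 HepG2 cells transiently transfected with multiplexed cis-element reporter units reflecting endogenous transcription factor activity; reporter mRNA measured after 24 h dosing by RT-PCR, 6-FAM labeling, HpaI digestion and capillary electrophoresis. Bidirectional fitting versus DMSO baseline.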

Assay [10] in a line: ATG_GLI_CIS: Attagene CIS-FACTORIAL HepG2 Assay for human Zinc Finger Protein GLI1 (AID 2282945). To be noted: HepG2, Attagene cis-factorial reporter mRNA, GLI element; actives raise or lower the signal. The essentials:
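HepG2 cells transiently transfected with cis-promoter multiplexed reporter units report endogenous transcription factor activity. After 24 h chemical exposure, reporter mRNA was quantified by RT-PCR, 6-FAM labelling, HpaI digestion and capillary electrophoresis, with bidirectional fitting against DMSO.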

Assay [11] in a line: ATG_GRE_CIS: Attagene CIS-FACTORIAL HepG2 Assay for human Glucocorticoid Response Elements (GRE) (AID 2282947). To be noted: HepG2 GRE cis-reporter, Attagene multiplex mRNA; actives raise or lower the signal. The gist of the method: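 Following 24 h chemical exposure of transiently transfected HepG2 cells, total RNA was reverse-transcribed and reporter cDNA amplified, fluorescently labelled and sized by capillary electrophoresis. Signal gain or loss was fitted relative to DMSO vehicle.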

A short description of assay [12]: ATG_ISRE_CIS: Attagene CIS-FACTORIAL HepG2 Assay for human Interferon Regulatory Factor 1 (IRF1) binding to an Interferon-Stimulated Response Element (ISRE) (AID 2282948). To be noted: HepG2 ISRE cis-reporter (Attagene), mRNA transcription readout; actives raise or lower the signal. The gist of the method:
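Quantitation relies on labelled RT-PCR fragments separated by capillary electrophoresis. Human HepG2 cells bearing cis-promoter reporter constructs were treated 24 h; DMSO served as baseline for bidirectional fitting.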

Assay [13] can be described thus: ATG_M_32_CIS: Attagene CIS-FACTORIAL HepG2 Assay for M32 Transcription Factor (Internal Marker) (AID 2282949).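 Also: background control marker of the multiplexed CIS panel rather than a real target.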 To be noted: HepG2 Attagene cis-factorial M32 reporter, mRNA; actives raise or lower the signal. The gist of the method:
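HepG2 cells transiently transfected with multiplexed cis-regulated reporter units, dosed 24 h. Reporter mRNA quantified by RT-PCR, 6-FAM labelling, HpaI digestion and capillary electrophoresis; bidirectional fit vs DMSO.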

Assay [14] is described as follows: ATG_M_06_CIS: Attagene CIS-FACTORIAL HepG2 Assay for M06 Transcription Factor (Internal Marker) (AID 2282950). Conditions: HepG2 Attagene CIS-FACTORIAL M06 internal marker reporter; actives raise or lower the signal. The gist of the method: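 HepG2 cells transiently transfected with cis-regulated multiple reporter transcription units were exposed to chemical for 24 h; reporter mRNA was quantified by RT-PCR, 6-FAM primer labelling, HpaI digestion and capillary electrophoresis, fitted bidirectionally against DMSO.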

The target of assay [15] is Hypoxia-inducible factor 1-alpha (Homo sapiens) (UniProt Q16665). As to the kind of experiment: ATG_HIF1a_CIS: Attagene CIS-FACTORIAL HepG2 Assay for human Hypoxia Inducible Factor 1 (HIF1A) (AID 2282951). To be noted: HepG2 Attagene cis-factorial HIF1a reporter transcription; actives raise or lower the signal. The gist of the method:
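Cis-element reporter constructs were transiently transfected into HepG2 cells, which were treated for 24 h; reporter RNA was reverse-transcribed, amplified, labelled and resolved by capillary electrophoresis.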

Assay [16] has as its target Hepatocyte nuclear factor 6 (Homo sapiens) (UniProt Q9UBC0). As to the kind of experiment: ATG_HNF6_CIS: Attagene CIS-FACTORIAL HepG2 Assay for human Hepatocyte Nuclear Factor 6 (HNF6) (AID 2282952). Conditions: HepG2 Attagene cis-factorial HNF6 reporter transcription; actives raise or lower the signal. The essentials: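 HepG2 cells transiently transfected with cis-element-driven multiplexed reporter units measuring endogenous transcription factor activity. After 24 h exposure, reporter mRNA quantified by RT-PCR, FAM-labelled fragments and capillary electrophoresis; bidirectional fitting versus DMSO.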

Assay [17] addresses Heat shock factor protein 1 (Homo sapiens) (UniProt Q00613). In words: ATG_HSE_CIS: Attagene CIS-FACTORIAL HepG2 Assay for human Heat Shock Transcription Factor 1 (HSE) (AID 2282953). To be noted: HepG2 HSE cis-reporter, Attagene RNA transcription; actives raise or lower the signal. The gist of the method: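 HepG2 cells transiently transfected with multiple reporter transcription units under cis-regulatory promoter control, measuring endogenous transcription factor activity. After 24 h chemical exposure, reporter mRNA quantified by RT-PCR, fluorescent labelling, HpaI digestion and capillary electrophoresis; bidirectional fit versus DMSO.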

The nature of assay [18]: ATG_MRE_CIS: Attagene CIS-FACTORIAL HepG2 Assay for human Metal Responsive Element (MRE) (AID 2282954). Conditions: HepG2 MRE cis-reporter transcription, Attagene multiplex; actives raise or lower the signal. The essentials:
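Step one: transfect HepG2 with cis-regulated reporter units. Step two: dose 24 h. Step three: isolate RNA, RT-PCR, 6-FAM label, HpaI digest, capillary electrophoresis. Fit bidirectionally to DMSO.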

Assay [19] addresses Paired box protein Pax-6 (Homo sapiens) (UniProt P26367). In words: ATG_Pax6_CIS: Attagene CIS-FACTORIAL HepG2 Assay for human Paired Box 6 (PAX6) (AID 2282956). Conditions: HepG2 CIS-FACTORIAL PAX6 reporter transcription, RNA readout; actives raise or lower the signal. The gist of the method: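 After twenty-four hours of chemical exposure, transfected HepG2 cells are harvested for RNA. Cis-promoter reporter transcripts are amplified, fluorescently labelled and sized by capillary electrophoresis, with gain and loss of signal scored against DMSO.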

A short description of assay [20]: ATG_PBREM_CIS: Attagene CIS-FACTORIAL HepG2 Assay for human Phenobarbital-responsive Enhancer Module (PBREM) (AID 2282955). Conditions: HepG2 PBREM cis-reporter, Attagene multiplexed transcription; actives raise or lower the signal. The gist of the method:
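Multiplexed cis-reporter readout in human hepatoma HepG2 cells; PBREM-regulated transcript quantified after 24 h exposure by fluorescent RT-PCR fragment analysis. Signal changes up or down fitted relative to DMSO.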

Hepatocyte nuclear factor 6 (Homo sapiens), sequence (Q9UBC0 whole entry, looked up, the tested form may be a part): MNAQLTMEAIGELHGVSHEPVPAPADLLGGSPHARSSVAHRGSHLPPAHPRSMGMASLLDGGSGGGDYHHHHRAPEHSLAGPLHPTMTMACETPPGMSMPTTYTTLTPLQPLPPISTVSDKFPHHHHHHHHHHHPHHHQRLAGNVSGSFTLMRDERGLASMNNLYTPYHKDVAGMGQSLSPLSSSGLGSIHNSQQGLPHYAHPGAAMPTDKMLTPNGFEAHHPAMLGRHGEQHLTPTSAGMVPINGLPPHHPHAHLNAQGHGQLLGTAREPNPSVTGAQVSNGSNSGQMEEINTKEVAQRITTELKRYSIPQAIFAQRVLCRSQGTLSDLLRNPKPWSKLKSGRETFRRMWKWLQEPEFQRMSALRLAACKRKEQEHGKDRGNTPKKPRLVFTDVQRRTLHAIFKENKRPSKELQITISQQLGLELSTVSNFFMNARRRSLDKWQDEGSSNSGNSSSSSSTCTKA
Heat shock factor protein 1 (Homo sapiens), sequence (Q00613 whole entry, looked up): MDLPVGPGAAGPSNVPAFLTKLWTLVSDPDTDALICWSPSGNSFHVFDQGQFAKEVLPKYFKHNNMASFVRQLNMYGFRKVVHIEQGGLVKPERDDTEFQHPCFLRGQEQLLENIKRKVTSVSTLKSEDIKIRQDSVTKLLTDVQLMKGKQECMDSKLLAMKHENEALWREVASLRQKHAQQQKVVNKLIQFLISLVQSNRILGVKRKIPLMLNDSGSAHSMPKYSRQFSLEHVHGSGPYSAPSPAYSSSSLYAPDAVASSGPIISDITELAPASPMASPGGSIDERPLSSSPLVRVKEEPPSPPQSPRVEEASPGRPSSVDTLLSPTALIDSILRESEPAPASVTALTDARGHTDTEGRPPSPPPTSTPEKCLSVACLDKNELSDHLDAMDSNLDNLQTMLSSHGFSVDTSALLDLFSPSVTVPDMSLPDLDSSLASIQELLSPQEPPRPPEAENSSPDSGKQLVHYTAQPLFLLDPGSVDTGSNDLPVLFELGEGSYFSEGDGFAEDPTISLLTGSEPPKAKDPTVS
Hypoxia-inducible factor 1-alpha (Homo sapiens), sequence (Q16665 whole entry, looked up): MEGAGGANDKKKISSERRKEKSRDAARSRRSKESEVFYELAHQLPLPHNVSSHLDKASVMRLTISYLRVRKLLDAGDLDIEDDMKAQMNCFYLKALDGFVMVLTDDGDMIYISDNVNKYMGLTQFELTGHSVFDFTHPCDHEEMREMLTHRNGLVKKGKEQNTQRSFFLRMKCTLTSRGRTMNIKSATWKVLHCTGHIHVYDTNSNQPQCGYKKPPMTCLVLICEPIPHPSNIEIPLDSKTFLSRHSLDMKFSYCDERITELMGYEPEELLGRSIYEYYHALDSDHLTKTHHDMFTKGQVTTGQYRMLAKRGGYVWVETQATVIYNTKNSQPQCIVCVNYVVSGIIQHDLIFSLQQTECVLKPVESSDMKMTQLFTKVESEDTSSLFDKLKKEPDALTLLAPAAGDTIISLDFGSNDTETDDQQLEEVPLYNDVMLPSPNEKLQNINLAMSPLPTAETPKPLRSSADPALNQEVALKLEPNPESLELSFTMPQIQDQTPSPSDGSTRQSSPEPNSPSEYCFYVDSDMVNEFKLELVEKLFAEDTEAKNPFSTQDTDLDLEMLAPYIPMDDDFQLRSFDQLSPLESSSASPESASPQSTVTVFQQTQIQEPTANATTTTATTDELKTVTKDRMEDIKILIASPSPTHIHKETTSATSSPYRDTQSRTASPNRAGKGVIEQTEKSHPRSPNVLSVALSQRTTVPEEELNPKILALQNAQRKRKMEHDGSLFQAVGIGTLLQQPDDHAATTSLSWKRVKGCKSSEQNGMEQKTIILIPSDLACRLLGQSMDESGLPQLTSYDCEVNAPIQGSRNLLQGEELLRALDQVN
Paired box protein Pax-6 (Homo sapiens), sequence (P26367 whole entry, looked up): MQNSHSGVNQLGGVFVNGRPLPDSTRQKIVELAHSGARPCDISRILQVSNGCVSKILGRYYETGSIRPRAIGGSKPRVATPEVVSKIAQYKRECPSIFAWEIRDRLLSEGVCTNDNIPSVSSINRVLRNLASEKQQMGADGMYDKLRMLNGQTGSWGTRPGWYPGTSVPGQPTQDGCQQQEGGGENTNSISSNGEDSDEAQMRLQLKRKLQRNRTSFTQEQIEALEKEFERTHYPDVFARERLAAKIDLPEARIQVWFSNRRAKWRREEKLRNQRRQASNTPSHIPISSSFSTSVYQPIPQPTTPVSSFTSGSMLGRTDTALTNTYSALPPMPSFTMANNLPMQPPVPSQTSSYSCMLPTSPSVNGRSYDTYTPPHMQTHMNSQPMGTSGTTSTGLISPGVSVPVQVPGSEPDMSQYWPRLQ

Consider `ClC1=C(Cl)[C@]2(Cl)[C@@H]3[C@H]4C[C@H]([C@@H]5O[C@H]45)[C@@H]3[C@@]1(Cl)C2(Cl)Cl`, for which the outcome in assay [1], in assay [2], in [3], in assay [4], in assay [6] and in [7] was inactive. For the same compound, the result in [8], in [9], in assay [10], in assay [11], in assay [12] and in assay [13] was inactive. Also, the compound was called inactive in [14], in [15], in assay [16], in [17], in assay [18] and in assay [19]. Also, in assay [5], the AC50 (commonly the midpoint of the concentration-response curve, whichever way the signal moves) is 279 nM (active).

As for `Cc1ccccc1[N+](=O)[O-]`, the outcome in assay [1], in assay [2], in assay [3], in assay [4], in assay [5] and in assay [6] was inactive. Also, the call in assay [7], in assay [8], in assay [9], in assay [10], in assay [11] and in assay [12] was inactive. Also, the outcome in assay [13], in [14], in assay [15], in [16], in assay [18] and in assay [20] was inactive. Further, the call in assay [19] was inactive.

Turning to `Cc1ccccc1O`, the result in [1], in [2], in assay [3], in [4], in assay [5] and in assay [6] was inactive. Further, the compound was classed as inactive in assay [7], in assay [8], in [9], in assay [10], in assay [11] and in [12]. Besides, the compound was classed as inactive in [13], in assay [14], in assay [15], in [16], in assay [17] and in [18]. Further, the outcome in [20] and in [19] was inactive.

`ClC(Cl)=C(c1ccc(Cl)cc1)c1ccc(Cl)cc1`: the AC50 was 58.3 µM (active) and 24.8 µM (active) in assay [1]; 129 µM (active) in assay [4]; 14 µM (active) [middle of 4 runs] in [5]; 155 µM (active) in assay [9]; 131 µM (active) and 63.1 µM (active) and 121 µM (active) in [10]; 100 µM (active) in assay [12]. Also, the AC50 in assay [15] was 169 µM (active); in [17], 174 µM (active); in assay [18] it was 156 µM (active); in [19] it was 100 µM (active). Further, the outcome in [1], in assay [2], in assay [3], in assay [4], in assay [6] and in assay [7] was inactive. The outcome in [8], in [9], in assay [10], in assay [11], in assay [12] and in assay [13] was inactive. The result in assay [14], in assay [15], in assay [16], in assay [17], in assay [18] and in assay [20] was inactive. Further, the compound was classed as inactive in assay [19].

`NS(=O)(=O)C(F)(F)C(F)(F)C(F)(F)C(F)(F)C(F)(F)C(F)(F)C(F)(F)C(F)(F)F`: the AC50 in [1] was 240 µM (active); in assay [3], 52 µM (active) and 40.8 µM (active); in assay [5] it was 14.2 µM (active) and 38.2 µM (active) and 5.74 µM (active); in [6], 38.8 µM (active); in assay [7], 258 µM (active); in assay [12], 91.1 µM (active) and 35.8 µM (active). The AC50 was 96.7 µM (active) in assay [16]; 59.8 µM (active) and 115 µM (active) and 28.3 µM (active) in assay [17]; 52.2 µM (active) and 39.2 µM (active) and 50 µM (active) in assay [18]; 46.7 µM (active) and 33.8 µM (active) in assay [20]; 54.8 µM (active) and 92.1 µM (active) in [19]. The outcome in [1], in assay [2], in [3], in assay [4], in [6] and in [7] was inactive. Moreover, the call in assay [8], in [9], in assay [10], in assay [11], in assay [12] and in [13] was inactive. The result in assay [14], in assay [16], in assay [20] and in assay [19] was inactive.
